This passage reports inhibition results from ChEMBL document CHEMBL1961873, “Compounds: GSK PKIS; Assays: Nanosyn kinase panel” (2012).

By inhibition is commonly meant the change of the read-out against control, counted positive when it falls.

Assay [1] deals with Tyrosine-protein kinase ABL1 (Homo sapiens), P00519 [T315I]. As to conditions: at 1 µM.
For assay [2], the system named is Tyrosine-protein kinase ABL1 (Homo sapiens), P00519 [Y253F]. The note with it: at 0.1 µM.
Assay [3] shares this test system. The note with it: at 1 µM.
The target of assay [4] is Tyrosine-protein kinase ABL1 (Homo sapiens) (UniProt P00519). As to conditions: at 0.1 µM.
Assay [5] has the same target. As to conditions: at 1 µM.
The target of assay [6] is ALK tyrosine kinase receptor (Homo sapiens) (UniProt Q9UM73). The note with it: at 0.1 µM.
For assay [7] the target is unchanged. The note with it: at 1 µM.
Assay [8] deals with Tyrosine-protein kinase ABL2 (Homo sapiens) (UniProt P42684). As to conditions: at 0.1 µM.
For assay [9] the target is unchanged. As to conditions: at 1 µM.
Assay [10] addresses Tyrosine-protein kinase receptor UFO (Homo sapiens) (UniProt P30530). As to conditions: at 0.1 µM.
For assay [11] the target is unchanged. As to conditions: at 1 µM.
The target of assay [12] is Tyrosine-protein kinase Blk (Homo sapiens) (UniProt P51451). The note with it: at 0.1 µM.
For assay [13] the target is unchanged. The note with it: at 1 µM.
The target in assay [14] is T1, Cytoplasmic tyrosine-protein kinase BMX (Homo sapiens) (UniProt P51813).
T1 sequence (whole entry): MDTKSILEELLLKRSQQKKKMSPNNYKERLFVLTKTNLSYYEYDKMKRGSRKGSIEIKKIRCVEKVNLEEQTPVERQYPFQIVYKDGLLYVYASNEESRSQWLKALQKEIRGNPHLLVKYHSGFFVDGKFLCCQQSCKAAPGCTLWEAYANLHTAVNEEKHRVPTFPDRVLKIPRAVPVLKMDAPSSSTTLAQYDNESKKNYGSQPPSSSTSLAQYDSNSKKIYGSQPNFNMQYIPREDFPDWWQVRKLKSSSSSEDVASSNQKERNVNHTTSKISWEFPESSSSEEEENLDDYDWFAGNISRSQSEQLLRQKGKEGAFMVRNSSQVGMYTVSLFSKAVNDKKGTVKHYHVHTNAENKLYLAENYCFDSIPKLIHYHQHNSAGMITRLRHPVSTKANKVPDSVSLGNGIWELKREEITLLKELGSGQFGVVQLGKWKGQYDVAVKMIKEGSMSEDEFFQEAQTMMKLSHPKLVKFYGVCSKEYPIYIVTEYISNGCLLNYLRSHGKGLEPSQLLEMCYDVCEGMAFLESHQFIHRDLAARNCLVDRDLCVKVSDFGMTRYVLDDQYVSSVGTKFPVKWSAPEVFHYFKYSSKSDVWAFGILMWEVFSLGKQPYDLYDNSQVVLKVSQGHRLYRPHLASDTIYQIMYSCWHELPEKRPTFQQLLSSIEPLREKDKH
The note with it: at 0.1 µM.

Assay [15] deals with T1, Cytoplasmic tyrosine-protein kinase BMX (Homo sapiens). The note with it: at 1 µM.
In assay [16] the target is Protein-tyrosine kinase 6 (Homo sapiens) (UniProt Q13882). The note with it: at 0.1 µM.
The target is the same in assay [17]. As to conditions: at 1 µM.
Assay [18] addresses Tyrosine-protein kinase BTK (Homo sapiens) (UniProt Q06187). The note with it: at 0.1 µM.
The target is the same in assay [19]. The note with it: at 1 µM.
The target in assay [20] is Tyrosine-protein kinase CSK (Homo sapiens) (UniProt P41240). As to conditions: at 0.1 µM.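 Also: value given is the averaged percent inhibition of CSK kinase activity, from the GSK PKIS kinase inhibitor set screening panel.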
Chain of Tyrosine-protein kinase CSK (Homo sapiens) (P41240 2-450 limits assumed): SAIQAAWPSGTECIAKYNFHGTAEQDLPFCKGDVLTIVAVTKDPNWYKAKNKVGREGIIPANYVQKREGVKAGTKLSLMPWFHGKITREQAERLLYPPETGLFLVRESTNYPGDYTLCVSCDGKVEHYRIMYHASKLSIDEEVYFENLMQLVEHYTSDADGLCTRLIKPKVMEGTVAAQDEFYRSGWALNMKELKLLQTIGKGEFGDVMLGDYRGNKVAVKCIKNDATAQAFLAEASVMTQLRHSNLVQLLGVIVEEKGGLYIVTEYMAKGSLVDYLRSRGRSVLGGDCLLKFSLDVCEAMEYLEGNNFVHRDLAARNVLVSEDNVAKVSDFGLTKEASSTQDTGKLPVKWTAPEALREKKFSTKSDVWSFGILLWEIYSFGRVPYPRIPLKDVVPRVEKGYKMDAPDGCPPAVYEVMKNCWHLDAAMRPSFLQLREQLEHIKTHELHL

Chain of ALK tyrosine kinase receptor (Homo sapiens) (Q9UM73 19-1620 limits assumed): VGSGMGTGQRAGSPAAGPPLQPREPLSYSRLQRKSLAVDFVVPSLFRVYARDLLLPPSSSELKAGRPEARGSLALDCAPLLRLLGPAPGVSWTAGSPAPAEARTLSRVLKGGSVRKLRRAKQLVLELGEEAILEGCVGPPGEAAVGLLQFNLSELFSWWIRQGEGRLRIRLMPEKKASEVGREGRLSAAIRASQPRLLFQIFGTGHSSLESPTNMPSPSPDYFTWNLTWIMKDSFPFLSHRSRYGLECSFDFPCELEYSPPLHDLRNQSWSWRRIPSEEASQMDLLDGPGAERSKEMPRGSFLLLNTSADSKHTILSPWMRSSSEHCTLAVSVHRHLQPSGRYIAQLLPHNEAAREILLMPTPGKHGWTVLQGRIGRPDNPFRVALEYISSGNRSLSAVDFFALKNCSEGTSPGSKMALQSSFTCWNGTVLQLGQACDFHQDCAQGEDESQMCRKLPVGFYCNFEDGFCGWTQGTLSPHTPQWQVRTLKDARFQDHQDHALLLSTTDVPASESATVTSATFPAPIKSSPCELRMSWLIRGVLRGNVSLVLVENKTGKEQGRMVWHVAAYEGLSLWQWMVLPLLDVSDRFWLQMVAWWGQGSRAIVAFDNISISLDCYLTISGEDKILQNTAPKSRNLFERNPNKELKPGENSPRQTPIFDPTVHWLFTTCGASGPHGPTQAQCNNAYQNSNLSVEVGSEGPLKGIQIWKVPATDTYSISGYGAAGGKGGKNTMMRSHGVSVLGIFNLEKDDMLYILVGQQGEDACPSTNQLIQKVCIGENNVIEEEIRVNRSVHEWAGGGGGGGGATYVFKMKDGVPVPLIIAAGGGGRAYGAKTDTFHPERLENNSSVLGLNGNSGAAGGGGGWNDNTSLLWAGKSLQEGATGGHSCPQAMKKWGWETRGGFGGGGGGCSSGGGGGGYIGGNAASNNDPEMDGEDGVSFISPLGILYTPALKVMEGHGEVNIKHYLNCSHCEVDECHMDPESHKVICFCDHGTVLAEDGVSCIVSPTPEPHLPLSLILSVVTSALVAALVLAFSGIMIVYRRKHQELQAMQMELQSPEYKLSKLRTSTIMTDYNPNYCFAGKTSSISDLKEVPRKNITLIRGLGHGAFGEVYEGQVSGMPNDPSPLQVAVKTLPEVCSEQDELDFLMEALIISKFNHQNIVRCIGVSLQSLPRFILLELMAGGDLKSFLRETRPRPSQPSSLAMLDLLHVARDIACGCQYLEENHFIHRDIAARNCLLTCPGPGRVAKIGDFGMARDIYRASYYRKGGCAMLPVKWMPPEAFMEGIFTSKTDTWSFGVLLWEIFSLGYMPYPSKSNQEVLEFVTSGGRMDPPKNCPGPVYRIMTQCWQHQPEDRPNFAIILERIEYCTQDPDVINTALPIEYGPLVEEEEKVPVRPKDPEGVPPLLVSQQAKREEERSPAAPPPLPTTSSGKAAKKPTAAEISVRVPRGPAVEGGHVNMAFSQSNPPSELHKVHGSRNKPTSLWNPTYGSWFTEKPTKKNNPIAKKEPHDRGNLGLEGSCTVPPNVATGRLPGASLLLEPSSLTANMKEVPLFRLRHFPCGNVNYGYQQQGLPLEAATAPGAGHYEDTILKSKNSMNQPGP
Chain of Protein-tyrosine kinase 6 (Homo sapiens) (Q13882 whole entry, looked up): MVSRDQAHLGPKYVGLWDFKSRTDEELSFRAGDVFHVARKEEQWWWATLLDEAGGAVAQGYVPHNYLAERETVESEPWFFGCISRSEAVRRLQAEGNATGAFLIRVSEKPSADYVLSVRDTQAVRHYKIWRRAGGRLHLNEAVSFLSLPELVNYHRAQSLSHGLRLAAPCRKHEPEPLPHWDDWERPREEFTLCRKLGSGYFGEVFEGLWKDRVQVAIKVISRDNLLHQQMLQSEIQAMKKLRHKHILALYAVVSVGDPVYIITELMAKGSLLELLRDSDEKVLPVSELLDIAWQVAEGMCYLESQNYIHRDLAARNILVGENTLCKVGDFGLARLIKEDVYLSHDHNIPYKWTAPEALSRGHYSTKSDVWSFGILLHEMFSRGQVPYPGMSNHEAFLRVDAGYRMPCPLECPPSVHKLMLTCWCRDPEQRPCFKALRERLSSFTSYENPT
Chain of Tyrosine-protein kinase receptor UFO (Homo sapiens) (P30530 whole entry): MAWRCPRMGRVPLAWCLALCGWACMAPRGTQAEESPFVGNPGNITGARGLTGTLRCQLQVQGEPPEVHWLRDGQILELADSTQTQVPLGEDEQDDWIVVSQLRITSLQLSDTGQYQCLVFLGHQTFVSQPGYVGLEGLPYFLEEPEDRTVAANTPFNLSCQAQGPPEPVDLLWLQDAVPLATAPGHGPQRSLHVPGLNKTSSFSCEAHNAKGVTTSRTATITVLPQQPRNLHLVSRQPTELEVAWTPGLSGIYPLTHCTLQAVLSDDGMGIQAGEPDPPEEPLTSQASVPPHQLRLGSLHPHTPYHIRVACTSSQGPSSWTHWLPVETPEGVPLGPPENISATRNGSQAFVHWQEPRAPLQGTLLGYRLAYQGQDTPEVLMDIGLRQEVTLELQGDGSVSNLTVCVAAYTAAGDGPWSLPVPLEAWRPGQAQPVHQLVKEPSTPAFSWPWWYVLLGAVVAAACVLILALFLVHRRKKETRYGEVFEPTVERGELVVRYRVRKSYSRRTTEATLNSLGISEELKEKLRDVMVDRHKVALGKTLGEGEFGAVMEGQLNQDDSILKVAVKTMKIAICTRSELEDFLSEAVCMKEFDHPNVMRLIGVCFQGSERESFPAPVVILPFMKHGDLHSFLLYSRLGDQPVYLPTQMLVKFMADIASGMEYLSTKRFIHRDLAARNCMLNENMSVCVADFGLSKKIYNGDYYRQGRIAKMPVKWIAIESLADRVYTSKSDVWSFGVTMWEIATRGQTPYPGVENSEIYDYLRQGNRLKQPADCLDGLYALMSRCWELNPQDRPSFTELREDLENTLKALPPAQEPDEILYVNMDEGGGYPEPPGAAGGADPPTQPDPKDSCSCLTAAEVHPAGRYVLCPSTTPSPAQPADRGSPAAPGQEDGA
Chain of Tyrosine-protein kinase ABL2 (Homo sapiens) (P42684 whole entry): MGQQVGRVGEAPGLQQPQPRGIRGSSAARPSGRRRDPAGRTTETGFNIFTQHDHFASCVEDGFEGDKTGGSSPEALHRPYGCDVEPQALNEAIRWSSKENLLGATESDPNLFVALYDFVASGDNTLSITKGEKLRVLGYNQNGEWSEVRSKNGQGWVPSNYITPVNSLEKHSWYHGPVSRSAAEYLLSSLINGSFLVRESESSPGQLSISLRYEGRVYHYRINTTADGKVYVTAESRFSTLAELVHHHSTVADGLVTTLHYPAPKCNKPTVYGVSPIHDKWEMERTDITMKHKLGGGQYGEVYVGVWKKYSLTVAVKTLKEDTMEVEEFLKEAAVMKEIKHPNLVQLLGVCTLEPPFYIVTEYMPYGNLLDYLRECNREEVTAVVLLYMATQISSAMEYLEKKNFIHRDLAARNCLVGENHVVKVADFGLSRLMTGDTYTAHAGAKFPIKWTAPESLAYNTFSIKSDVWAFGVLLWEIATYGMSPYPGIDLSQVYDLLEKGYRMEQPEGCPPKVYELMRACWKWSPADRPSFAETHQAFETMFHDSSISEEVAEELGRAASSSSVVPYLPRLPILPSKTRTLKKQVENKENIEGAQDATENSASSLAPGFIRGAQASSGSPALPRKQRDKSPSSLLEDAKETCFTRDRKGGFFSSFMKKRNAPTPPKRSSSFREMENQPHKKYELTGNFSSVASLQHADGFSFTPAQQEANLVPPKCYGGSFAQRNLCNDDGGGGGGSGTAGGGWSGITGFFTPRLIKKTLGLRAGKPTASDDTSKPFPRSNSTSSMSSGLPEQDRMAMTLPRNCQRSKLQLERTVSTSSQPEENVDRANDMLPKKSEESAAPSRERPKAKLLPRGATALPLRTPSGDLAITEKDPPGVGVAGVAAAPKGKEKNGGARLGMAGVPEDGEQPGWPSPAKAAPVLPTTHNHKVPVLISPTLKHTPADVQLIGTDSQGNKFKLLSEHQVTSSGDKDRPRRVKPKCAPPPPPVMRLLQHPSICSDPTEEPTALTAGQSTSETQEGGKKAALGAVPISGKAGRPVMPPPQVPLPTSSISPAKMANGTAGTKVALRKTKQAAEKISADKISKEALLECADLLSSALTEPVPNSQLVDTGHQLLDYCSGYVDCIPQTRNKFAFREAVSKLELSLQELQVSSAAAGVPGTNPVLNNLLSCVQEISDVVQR
Chain of Tyrosine-protein kinase Blk (Homo sapiens) (P51451 2-505 limits assumed): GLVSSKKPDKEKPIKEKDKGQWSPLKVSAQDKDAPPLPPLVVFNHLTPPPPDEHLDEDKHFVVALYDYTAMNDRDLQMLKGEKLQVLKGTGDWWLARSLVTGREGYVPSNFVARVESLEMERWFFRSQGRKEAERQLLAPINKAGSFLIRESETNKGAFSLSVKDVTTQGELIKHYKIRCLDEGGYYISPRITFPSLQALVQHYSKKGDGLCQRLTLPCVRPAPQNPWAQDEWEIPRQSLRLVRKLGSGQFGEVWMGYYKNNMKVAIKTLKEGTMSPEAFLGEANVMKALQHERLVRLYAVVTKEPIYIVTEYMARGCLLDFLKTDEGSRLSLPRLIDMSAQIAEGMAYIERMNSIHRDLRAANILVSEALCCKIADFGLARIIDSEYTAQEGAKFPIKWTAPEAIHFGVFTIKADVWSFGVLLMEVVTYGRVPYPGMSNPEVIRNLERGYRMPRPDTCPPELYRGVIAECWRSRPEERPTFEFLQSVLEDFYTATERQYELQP

As for `CCn1c(-c2nonc2N)nc2c(C#CC(C)(C)O)nc(OCCNC)cc21`, the inhibition worked out at 4.21% in [1]; 1.69% in [2]; 4.64% in assay [3]; 4.99% in assay [4]; 5.14% in [5]; 2.7% in [6]. Besides, the inhibition in [7] is 3.58%; in assay [8], 1.91%; in [9], 4.33%; in assay [10], -7.46%; in assay [11], -6.1%; in assay [12], 1.45%. Moreover, the inhibition in assay [13] is 3.35%; in assay [14], 3.16%; in assay [15], 6.56%; in assay [16], 5.42%; in [17], 3.09%; in assay [18], -1.33%. The inhibition in assay [19] is -0.61%; in [20] it was 1.36%.
For `N#Cc1cccc(Nc2nccc(-c3cnn4ncccc34)n2)c1`, the inhibition in assay [1] is 34.2%; in assay [2], 12.6%; in assay [3] it was 49.8%; in assay [4], 13.6%; in assay [5] it was 47.5%; in [6], 4.04%. For the same molecule, the inhibition in [7] was 18.7%; in assay [8] it was 11.9%; in assay [9], 44.3%; in assay [10], -0.03%; in assay [11], 33.8%; in assay [12], 5.38%. Besides, the inhibition amounted to 26.5% in assay [13]; 4.87% in [14]; 39.7% in [15]; 5.32% in [16]; 23.5% in assay [17]; 2.23% in [18]. The inhibition in assay [19] stood at 5.13%; in [20], 5.02%.
Consider `O=S(=O)(CCOCc1ccc(-c2ccc3ncnc(Nc4ccc(OCc5cccc(F)c5)c(Cl)c4)c3c2)o1)c1ccccc1`, for which the inhibition turned out to be 0.23% in assay [1]; 1.1% in assay [2]; 1.05% in assay [3]; 2.88% in [4]; 5.13% in assay [5]; 0.65% in [6]. The inhibition is 3.74% in assay [7]; 2.62% in [8]; 6.65% in assay [9]; -0.96% in assay [10]; 1.46% in assay [11]; -1.07% in [12]. The inhibition in assay [13] was 1.68%; in assay [14], -0.56%; in [15], 1.08%; in assay [16], 0.18%; in assay [17], 1.77%; in assay [18], -1.67%. Besides, the inhibition was -1.3% in [19] and 1.76% in assay [20].
On to `CCCN1CCCC(c2ccc(Nc3nc(Nc4cc(F)ccc4C(N)=O)c4cc[nH]c4n3)c(OC)c2)C1` (centres undefined), for which the inhibition in assay [1] worked out at 12.1%; in [2], 4.98%; in [3], 9.67%; in [4], 3.75%; in assay [5], 9.3%; in [6], 98.2%. Also, the inhibition in assay [7] turned out to be 86.3%; in [8], 2.38%; in [9] it was 3.99%; in assay [10], 9.62%; in assay [11], 57.4%; in [12] it was 2.11%. Besides, the inhibition was 6.81% in assay [13]; 5.67% in [14]; 5.71% in assay [15]; 18.1% in [16]; 67.8% in assay [17]; 0.49% in assay [18]. Moreover, the inhibition in [19] was -1.31%; in assay [20], 2.66%.
As for `N#Cc1c(NC(=O)c2ccccc2F)sc2c1CCCC2`, the inhibition was 0.12% in [1]; -0.24% in assay [2]; 0.05% in assay [3]; 0.07% in [4]; 1.47% in [5]; -1.14% in [6]. Besides, the inhibition is 1.02% in assay [7]; -0.22% in assay [8]; 1.82% in [9]; 1.78% in assay [10]; 2.38% in assay [11]; -0.71% in assay [12]. The inhibition in assay [13] was 0.42%; in assay [14], -1.17%; in [15] it was -1.62%; in [16] it was 0.56%; in assay [17], -1.93%; in assay [18], 0.32%. In addition, the figures for the inhibition in assay [19] and in assay [20] were -0.23% and -1.65%, respectively.
Turning to `C[C@@H](Oc1cc(-n2cnc3ccc(OC[C@@H](O)CO)cc32)sc1C(N)=O)c1ccccc1Cl`, the inhibition in assay [1] was 12.4%; in assay [2], -0.46%; in assay [3], 10.3%; in [4], -0.45%; in assay [5], 11.7%; in assay [6], -0.7%. Also, the inhibition in [7] was 4.65%; in [8] it was 0.97%; in [9], 7.64%; in assay [10] it was 2.21%; in [11] it was 3.2%; in [12], -0.24%. Moreover, the inhibition is 3.09% in [13]; 4.05% in [14]; 0.31% in assay [15]; -0.38% in assay [17]; -0.29% in [18]; -0.5% in assay [19]. Moreover, the inhibition in [20] is -0.73%.
On to `COc1cccc(-n2nc(C)c3c(N/N=C(\C)c4ccncc4)ncnc32)c1`, for which the inhibition was -0.56% in assay [1]; 1.07% in assay [2]; 4.85% in [3]; 3.36% in assay [4]; 9.11% in [5]; 0.43% in assay [6]. The inhibition in assay [7] is 1.35%; in assay [8], -0.17%; in assay [9], 5.82%; in [10] it was -2.14%; in [11], 0.56%; in assay [12], -0.21%. The inhibition in [13] is 1.02%; in assay [14], 1.51%; in assay [15], 3.74%; in [16], -1.24%; in assay [17] it was -0.15%; in assay [18], 0.11%. Besides, the inhibition in [19] was -0.4%; in assay [20], -0.83%.
